The campaign covered roughly 360,000 compounds. About 3,000 (0.83%) were called active. For the sample, actives were picked, then their nearest neighbours and some compounds at random. Unmarked numbers belong to inactive results. Rule as the data show it: active = inhibition above about 38%; inactive = the rest.
What follows are compounds tested against G-protein coupled receptor 183 (Homo sapiens) (UniProt P32249) (assay: blockers of oxysterol-driven EBI2 arrestin signaling – cell-based, luminescence, 7a,25-OHC stimulation, uHTS, primary screen (AID 651636;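 also: enzyme fragment complementation signal reports receptor beta-arrestin coupling in cells; 0% = agonist plus DMSO wells and 100% = wells without agonist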)). Conditions: EBI2 beta-arrestin recruitment, 7a,25-OHC stimulated, at 5 µM, stronger effect = higher value.
Sequence of G-protein coupled receptor 183 (Homo sapiens) (P32249 whole entry, looked up, the tested form may be a part): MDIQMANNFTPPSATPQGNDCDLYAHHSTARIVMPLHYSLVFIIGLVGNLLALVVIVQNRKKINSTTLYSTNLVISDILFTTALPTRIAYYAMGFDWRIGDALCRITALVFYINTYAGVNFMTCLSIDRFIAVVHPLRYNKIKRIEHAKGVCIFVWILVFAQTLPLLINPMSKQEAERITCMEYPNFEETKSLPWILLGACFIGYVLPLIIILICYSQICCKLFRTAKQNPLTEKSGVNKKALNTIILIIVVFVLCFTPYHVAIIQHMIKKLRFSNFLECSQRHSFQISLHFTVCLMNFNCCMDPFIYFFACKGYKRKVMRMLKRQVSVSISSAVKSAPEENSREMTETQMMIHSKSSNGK
`CCCCOCCCNC(=O)C[C@@H]1C[C@@]2(C(=O)OC)CCCCC=C2N(CCC2=CCCCC2)C1=O` gave an inhibition of 3.92%. In the case of `O=[N+]([O-])c1c(NCCO)cc(Sc2nc3ccccc3s2)c2nonc12`, the inhibition was 51.4% (active). In the case of `CCCC1CCC(=NNC(=S)NCCc2ccccc2)CC1` (stereo not drawn), the inhibition was 66.9% (active). `CCOC(=O)C1(O)CC(C)=NN1C(=O)c1cccc(Br)c1` (stereo not drawn) was tested, and the inhibition was -21.3%. In the case of `COc1ccc([C@H]2CC(=O)C=C(c3ccc(OC(F)(F)F)cc3)C2)cc1OC`, the inhibition was 31%. `C/C(=N\NC(=O)C1(C)CC1(Br)Br)c1ccc(C)cc1C` (stereo not drawn) showed an inhibition of 4.16%. `CCOc1ccc(CCN2C(=S)N([C@@H](CC(C)C)CN3CCC[C@@H]3CN3C(=S)NC[C@@H]3Cc3ccc(O)cc3)C[C@@H]2Cc2ccc(O)cc2)cc1` was tested, and the inhibition was 51.8% (active). `Cc1cc(C)cc(NC(=O)NC2CCN(CC(=O)Nc3cccc(Cl)c3C)CC2)c1` was tested, and the inhibition was 18.1%. With `CCCNC(=O)N1CCN(C(=O)NCCC)CC1` the inhibition was -0.62%. In the case of `COc1ccc(NC(=O)CSc2ncnc3[nH]ncc23)cc1`, the inhibition was -1.87%. Work on `CN1C[C@@H](CO)O[C@@H](n2cnc3c(N4CCN(CCO)CC4)ncnc32)C1` yielded an inhibition of 5.76%. In the case of `N/C(=N\OC(=O)CCc1ccccc1)c1ccc(Cl)cc1`, the inhibition was 12.5%. For `Cc1cccc(NC(=O)CN2CCN(C(=O)C3CCN(C(=O)/C=C/c4ccccc4)CC3)CC2)c1C`, the inhibition was 79.2% (active). For `COc1ccc(S(=O)(=O)N2CCCCC2)cc1NC(=O)c1cc([N+](=O)[O-])ccc1N1CCOCC1`, the inhibition was 15.7%. `Cc1nc2ccc(C(=O)N3CCSCC3)cc2s1` showed an inhibition of -12.2%. With `COc1ccc(OCc2cc(C(=O)N3CCCC3)no2)c2ccccc12` the inhibition was -12.2%. Compound `CC(=O)N1c2ccc(S(=O)(=O)NCCC(=O)N(C)C3CCCCC3)cc2CC1C` (stereo not drawn) has an inhibition of -4.73%. In the case of `O=C(NCc1ccc(Cl)cc1)c1cc2c(nc3sccn32)s1`, the inhibition was 12.5%. `NC(=O)C1(N2CCCCC2)CCN(C(=O)c2ccc(C#Cc3ccccc3)o2)CC1` gave an inhibition of -2.84%. `Cc1cccc(N(CC(=O)Nc2ccc(-c3nc4ccc(C)cc4s3)cc2)S(C)(=O)=O)c1` was tested, and the inhibition was 9.99%. `Cc1cc(C)cc(NC(=O)COc2coc(CN3CCN(c4ccccc4)CC3)cc2=O)c1` gave an inhibition of -4.06%. `CCCC(c1nnnn1C(C)(C)C)N1CCN(Cc2ccccc2)CC1` (stereo not drawn) gave an inhibition of 12.5%. For `Cc1[nH]c2c(C(=O)N3CCCC(CCC(=O)NCc4ccccc4F)C3)cccc2c1C` (stereo not drawn), the inhibition was 2.8%. Work on `N#CC(=C1SC=CS1)c1nc(-c2ccccc2)cs1` yielded an inhibition of -66.2%. `COc1ccc(NC(=S)N2N=CCC2c2ccccc2)cc1` (stereo not drawn) gave an inhibition of 3.93%. In the case of `O=C(/C=C/c1cn(-c2ccccc2)nc1-c1ccc2c(c1)OCCO2)NCCCN1CCOCC1`, the inhibition was 3.63%. With `COc1cc(/C=C(/NC(=O)c2ccccc2)C(=O)Nc2cccc(O)c2)c([N+](=O)[O-])cc1OC` the inhibition was 5.05%. With `Cc1nc2ccc(C(=O)N3CCN(c4ccccc4)CC3)cc2s1` the inhibition was 65.3% (active). Work on `O=C(/C=C/c1ccccc1[N+](=O)[O-])OCC(=O)N1CCCC1` yielded an inhibition of -0.221%. `Cc1cccc(NC(=O)c2nc(S(=O)(=O)Cc3ccccc3)ncc2Cl)c1` was tested, and the inhibition was 66% (active). `CCCCN=C1C([N+](=O)[O-])=CC=C2C1=NC1(CCCCC1)N2O` was tested, and the inhibition was 68.4% (active). In the case of `Cc1ccc(OCCNC(=O)CCNS(=O)(=O)c2ccc(Br)cc2)cc1`, the inhibition was 45.9% (active). Work on `COC(=O)c1cccc(NS(C)(=O)=O)c1` yielded an inhibition of 1.19%. For `Cc1ccc(S(=O)(=O)NCCNC(C)c2ccc(Br)cc2)cc1` (stereo not drawn), the inhibition was 43.7% (active). Work on `Cc1cc(C(=O)N2CCN(c3ccccn3)CC2)c(C)o1` yielded an inhibition of -3.6%. In the case of `CSc1nnc(CNC(=O)c2ccccc2)n1-c1ccc(F)cc1`, the inhibition was -8.06%. Work on `CN(C)c1nc(=Nc2cccc(Cl)c2)ss1` yielded an inhibition of 1.94%. In the case of `COc1ccc([C@H]2CC(=O)C=C(c3ccc(C)cc3)C2)cc1`, the inhibition was 81.1% (active). Work on `COc1ccc(S(=O)(=O)N(CC(=O)NCc2ccco2)c2ccc(F)cc2)cc1` yielded an inhibition of -6.33%. `COc1ccccc1N1CCN(C(=O)c2ccc(NC3=NC4CS(=O)(=O)CC4S3)cc2)CC1` (stereo not drawn) gave an inhibition of -5.44%. In the case of `CN(C)C(=S)N=c1ssc(=S)n1Cc1ccco1`, the inhibition was -5.43%. With `CC(=O)c1ccc(NC(=S)N(Cc2ccccc2)C(C)C2CC2)cc1` (stereo not drawn) the inhibition was -3.28%. For `O=C(NCCN1CCCC(O)C1)c1cc(COc2c(F)cccc2F)on1` (stereo not drawn), the inhibition was -9.61%. `O=C(NCN1CCN(CCO)CC1)c1cnccn1` gave an inhibition of -9.7%. For `Cc1ccc(SCCC(=O)NC(C(C)C)C(C)C)cc1`, the inhibition was 5.4%. Work on `CC(=O)N1CCN(CC(c2ccccc2)c2ccccc2)CC1` yielded an inhibition of -1.32%. Work on `CSCCC(NC(=O)COc1ccccc1)C(=O)N1CCN(c2cccc(C(F)(F)F)c2)CC1` (stereo not drawn) yielded an inhibition of 26.3%. With `Cc1ccc(-n2nc(-c3ccco3)cc2C(=O)NCc2cccnc2)cc1` the inhibition was 7.84%. Compound `O=C(NCCc1ccccc1)Oc1ccc(Cl)cc1` has an inhibition of -9.27%. Work on `N#Cc1ncc(C(F)(F)F)cc1Oc1cccnc1` yielded an inhibition of -11%. Work on `O=C(CCNS(=O)(=O)c1ccccc1)NCCCc1ccccc1` yielded an inhibition of -0.453%. `Cc1ccc(C)c(C(=O)N2CCC(n3nccc3NC(=O)C3CC3)CC2)c1` was tested, and the inhibition was 5.07%. In the case of `Cc1ccc(N2CC(C(=O)Nc3ccc(S(=O)(=O)N4CCCC4)cc3)CC2=O)cc1C` (stereo not drawn), the inhibition was 45.4% (active). Compound `Cc1ccc(C(=O)c2coc3ccc(O)c(CN(C)C)c23)cc1` has an inhibition of -7.39%. Compound `CC1CCN(S(=O)(=O)c2ccc3[nH]c(=O)ccc3c2)CC1` has an inhibition of -4.98%. `CCC1NC(=O)c2cccnc2-n2c1nc1ccc(C)cc1c2=O` (stereo not drawn) gave an inhibition of -1.36%. `CCOC(=O)[C@]12CCCC=C1N(Cc1cccc3ccccc13)C(=O)[C@H](CC(=O)NCC13CC4CC(CC(C4)C1)C3)C2` was tested, and the inhibition was 16.6%. With `COc1ccc(/C=C/C(=O)c2ccc(OC)cc2O)cc1` the inhibition was 73.8% (active). Compound `COC(=O)CC(=O)N1CCN(c2ccc(Cl)c(Cl)c2)CC1` has an inhibition of -5.75%. Compound `COc1ccc(-c2cc(NC=O)c3ncc(-c4cc(OC)c(OC)c(OC)c4)n3c2)c(OC)c1` has an inhibition of 15.5%. `O=c1oc2ccccc2cc1-c1cn(-c2ccccc2)c(=S)[nH]1` showed an inhibition of -9.67%. For `CCCC(C(=O)N1CCOCC1)N1C(=O)C2C3C=CC(C3)C2C1=O` (stereo not drawn), the inhibition was -18.5%. `CCCCc1ccc(NS(=O)(=O)c2cccc(C(=O)N3CCCN(C)CC3)c2)cc1` gave an inhibition of -4.46%. With `COc1ccccc1C(=O)Nc1ccc(OCC(=O)N2CCCCC2)cc1` the inhibition was -5.13%. For `O=C(c1cc2ccccc2o1)N1CCN(S(=O)(=O)c2ccc(Cl)s2)CC1`, the inhibition was 91.3% (active). `Cc1ccc(-c2nn(-c3ccccc3)cc2/C=C/C(=O)Nc2cccc(S(N)(=O)=O)c2)cc1` was tested, and the inhibition was 41.1% (active). In the case of `CCN(CCCNC(=O)CSc1cc(=O)n(C)c2cc(Cl)ccc12)Cc1ccccc1`, the inhibition was 8.14%. Compound `CC(C)CCN1CCN(C/C=C/c2ccco2)CC1CCO` (stereo not drawn) has an inhibition of 2.4%. For `CN(C)C(CNC(=O)Cc1ccc([N+](=O)[O-])cc1)c1ccccc1` (stereo not drawn), the inhibition was -5.83%. For `C=CCOc1c(CNn2cn[nH]c2=S)cccc1OC`, the inhibition was -9.2%. For `O=C(CCNS(=O)(=O)c1ccccc1)NCCSc1ccc(Br)cc1`, the inhibition was 51.2% (active). `CCN(CC(=O)NCc1cccs1)C(=O)c1ccccc1F` gave an inhibition of 0.894%. In the case of `COc1ccccc1N1CCN(C(=O)Cn2nnc(-c3cccs3)n2)CC1`, the inhibition was -14.3%. In the case of `Cc1cc(C)c2c(=O)n3c(nc2c1)C(CC(C)C)NC(=O)c1cc2ccccc2cc1-3` (stereo not drawn), the inhibition was 77.3% (active). With `CCN(Cc1ccncc1)C(=O)c1cccc(S(=O)(=O)N2CCOCC2)c1` the inhibition was -5.08%. In the case of `CC(=O)c1ccc(S(=O)(=O)N2CCN(C(=O)/C=C/c3ccc4ccccc4n3)CC2)cc1`, the inhibition was 62.3% (active). `CC(Oc1ccc(F)cc1)C(=O)N1CCN(c2ncccn2)CC1` (stereo not drawn) was tested, and the inhibition was -0.409%. In the case of `COc1cccc(C2=CC(=O)C[C@H](c3ccc(OC)c(OC)c3)C2)c1`, the inhibition was 10.2%. Compound `CCCc1cc(=O)oc2cc(OCC(=O)Nc3ccc(CN4CCOCC4)cc3)c(Cl)cc12` has an inhibition of -0.759%. `CCCCOCCCNC(=O)C[C@@H]1C[C@@]2(C(=O)OCC)CCCC=C2N(CCC2=CCCCC2)C1=O` was tested, and the inhibition was 1.45%. With `COc1ccccc1-c1cc2nc(NCc3cccc(Cl)c3)ccn2n1` the inhibition was 4.55%. `CCOc1ccc(S(=O)(=O)NCCC(=O)NCC2CCCO2)cc1` (stereo not drawn) gave an inhibition of -4.42%. Compound `COC(=O)[C@@]12C[C@@H](CC(=O)NCCCCc3ccccc3)C(=O)N(Cc3ccccc3)C1=CCC(C)(C)C2` has an inhibition of 17.4%. `COc1ccc(C(C#N)=C2C=CC(=NO)c3ccccc32)cc1` showed an inhibition of 17.2%. Work on `CCOC(=O)c1cccc(NC(=O)CN(c2ccc(C)cc2)S(=O)(=O)c2c(C)noc2C)c1` yielded an inhibition of 15.3%. `CNC(=O)C1CC(=O)N(c2ccc(OCC(=O)Nc3ccccc3C)cc2)C1` (stereo not drawn) gave an inhibition of 2.34%. For `CC(Sc1nncn1C)C(=O)Nc1ccccc1-c1ccccc1` (stereo not drawn), the inhibition was -4.03%. Compound `O=S(=O)(c1ccc(Cl)s1)N1CCC2(CC1)OCCO2` has an inhibition of 1.76%.

— PubChem BioAssay AID651636 (Sanford-Burnham Center for Chemical Genomics, 2012)
